Data taken from the supplement of paper PMC10105736.
Unmarked numbers belong to inactive results.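 How the source made its calls: active = MAPPIT score above the 99th percentile of random reference set scores in the same batch; inactive = at or below it.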

How the values were obtained:
Assay in all cases: MAPPIT interaction score (arbitrary units); higher = stronger binary interaction signal, active = hit call of the paper
nSyb = details: MAPPIT configuration: N-N; pair source set: DPIM
msl-2 = details: pair source set: Lit-BM-16
mwh = details: MAPPIT configuration: N-N; pair source set: Curagen_high_conf
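Further: HEK293T cells with Epo stimulation, STAT-responsive firefly luciferase reporter, fold induction versus unstimulated cells divided by the larger fold induction of two negative controls lacking either bait or prey.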

B1: Snap25 (protein)
chain: MPADPSEEVAPQVPKTELEELQINAQGVADESLESTRRMLALCEESKEAGIRTLVALDDQGEQLDRIEEGMDQINADMREAEKNLSGMEKCCGICVLPCNKSQSFKEDDGTWKGNDDGKVVNNQPQRVMDDRNGMMAQAGYIGRITNDAREDEMEENMGQVNTMIGNLRNMALDMGSELENQNRQIDRINRKGESNEARIAVANQRAHQLLK
MAPPIT interaction score (nSyb): 0.399

B2: eIF3c (protein)
chain: MSRFFANGSESESESSEEEIQATNFNKASAFQFSDDEEEVKRVVRSTKEKRYENLTSIIKTIRNHKKIKDIPNTLSSFEDLTRAYQKALPVISKEENGITPRFYIRCLAELEDFINEVWEDREGRKNLSKNNSKSLGTLRQKVRKYIKDFEDDLSRFREAPDQESEAEDEVVALESDGGDAGDDSDAGVKPTEAVPKAVKSAPAKAAPADDDDSDDSIDWDSDSESETESSDDENQYQNMRERFLKRTTEKEEKDDDKRKDKRKEQKTKIRKRAEDDEDGEWETVVKGHVVEKPKMFEKDAEIDVPLVLAKLLEIMSARGKKRTDRRLQIDLLFELRDISDQHNLGTAVSVKIHFNIISAIYDYNQKISEPMKLEHWALLLEVMQSMMKLLLANADIIMSESVAEEHEEYATSPFYVRGCPLAAVERLDDEFVKLLKECDPHSNDYVSRLKDEVNVVKTIELVLQYFERSGTNNERCRIYLRKIEHLYYKFDPEVLKKKRGELPATTSTSVDVMDKLCKFIYAKDDTDRIRTRAILAHIYHHAMHDNWFQARDLVLMSHLQDNIDAADPATRILYNRMMANLGLCAFRQGNVKDAHHCLVDLMVTGKPKELLAQGLLPQRQHERSAEQEKIEKQRQMPFHMHINLELLECVYLVSAMLLEIPYIAAHEFDARRRMISKTFYQQLRSSERQSLVGPPESMREHVVAAAKAMRCGNWQACANFIVNKKMNTKVWDLFYESDRVREMLTKFIKEESLRTYLFTYSNVYTSISIPSLAQMYELPVPKVHSIISKMIINEELMASLDDPSETVGMHRSEPSRLQALAMQFVDKVTNLVDVNEKVFDMKQGNFFQRGNMGNRGDRGYNRNQNNQGGNWLGQRRDRNNRNRNQRGHHKNNQDRQQQQQQQVQTIDEE
MAPPIT interaction score (nSyb): 0.214

B3: JIL-1 (protein)
chain: MSRLQKQNYEILSGTSTSRLKNHQHPRESESLAYEEPDQMVRNHLNGQLVANGNGKTRKNSNSETMTNGKKSKLNTEGSGSGSGKTLNYNNNNNNNNSISATNGQYTNSSSKTTSASARDYTYRETISPPTPPSPPTTNVADIVCISDAESEDGRDPEREYYDQDMEEDEPNGIEIDESSSSLSKAKSNNAAAAAAAAAAAAAAAASKASSSTTPSYAMPTSNSTPLDLDNEAHQRDLEAVTDLKYYVKLYSDEAVSLNDFKIIRVLGTGAYGRVFLVRKLTRHDAGKLYAMKVLNKITVVQKRKTAEHTKTERVVLEAIQRNPFLVSLHYAFQSSSKLYLVLDFANGGELFTHLYHSENFEESRVRVYIAEVVLALEQLHQLGIIYRDIKLENILLDGEGHIVLSDFGLSKILTAENEYRAHSFCGTLEYMAPEIIRTGPPGHDSAVDWWSVGVLTFELLTGASPFATSDGQVQQSEISRRIQKEQPMIPSSFSANARDFVLKMLEKNPKRRLGGNHRDASEIKEHPFFNGINWQELRTKRRKAPYKPTLTAEDDVQNFSNEFTDQVPEDPECDAPPSRIRLFRGYTYVAPEHLEQMRRDNHCEIQYFNTGLQNIPCRPDDLELGTRTSNGAYGTCHFVVDSSTDLVFLAKIIPLSKFRPSEVDALISCALDTTNHKNIVSYHGTFREKCETWIVMEYLSGPELTASIRMDEDSCREIFLQLVMAVRHIHSKHFIHGDLKPENIMFENREDRTVKLIDFGSACYNNRFKSWKDKPRYTLDYAPPEMLADANLVTYSPAVDIYGLGATLYTMLVGHRPYRQNEDDVDHSAAAHHELRKRMRRGTFNQRSMRWESASPAFRHLVSWCLQRDPADRPTLSDILDSEWLQYGSNDPDVDIILPQQMVVDLSEDTMEQPTGGMFDDQQQLEFMHDKSAEDEGITLVSEPMDTTVATHESRRNAAAFSSVVAPTTDDEIVHERFDPAFEVQADFYGFDENAPPLPLPEEYYSELPLPEEDRQYIPPPPALIPVEPETTFRRPRTRQQRRTESQLVQPVSVATYEDSKASLRVLMQQLPPPGDNVVARIPKRTHRVVRTLPPTFGTTKREENFYGFSKTAISWRKTRASWRHFCLLINGVQQVLKVRFKKARRVYCLPHIKEEKLDHAYEKPLTFPRPKAQLKRTKREPKVPRPPTRVQPERARAMRQLYQFQ
MAPPIT interaction score (msl-2; MAPPIT configuration: N-C): 0.534
MAPPIT interaction score (msl-2; MAPPIT configuration: N-N): 0.0488

B4: mRpL13 (protein)
chain: MSIAKRVQQWATFARTWHIYDCTWQNPFESAKLVKTHLLGLQKPIYHPMNDCGDHVVLINTREIALPGDEWVKRVYFHHTGYPGGASWTLAWQLHEKDPTMVMKKAVYNSMRGNLQRRHTMQRLHLFADDQVPEEILQNVTNQIRTPRSIPQRLDHIDKETLENFPNIMDYPKDYILR
MAPPIT interaction score (nSyb): -0.207

B5: vilya (protein)
chain: MAKSQAGQTVEPEASKLWIHCNSCCALFCDKKHTFFLLACHHVFCERCVKVSAGRTPSDAPIFECSTCRRSVRGRQLTNSMPNHFKQLFHPEPFTIGNDFVETFQRGNHRHFDKYKERKELEMDKLFKDIEVAKSVCQKRFLEAQMLRVERKKLMQRSRYIKAEVANRKAEMHRMAQAYRSRSLTSQSSSSAQRSARGRPRGRGTATQSSSRRRSTESAKRQQITSFIHPPNNSFDL
MAPPIT interaction score (mwh): 0.602
